Screening data (PubChem BioAssay)
USP7 inh: human USP7 deubiquitinase inhibition; Q93009; purified USP7, Ub-rhodamine cleavage fluorescence; inhibition, % at 20 µM; 47,000 tested, 0.3% active; AID 1645854
Target sequence (Q93009 whole entry, looked up): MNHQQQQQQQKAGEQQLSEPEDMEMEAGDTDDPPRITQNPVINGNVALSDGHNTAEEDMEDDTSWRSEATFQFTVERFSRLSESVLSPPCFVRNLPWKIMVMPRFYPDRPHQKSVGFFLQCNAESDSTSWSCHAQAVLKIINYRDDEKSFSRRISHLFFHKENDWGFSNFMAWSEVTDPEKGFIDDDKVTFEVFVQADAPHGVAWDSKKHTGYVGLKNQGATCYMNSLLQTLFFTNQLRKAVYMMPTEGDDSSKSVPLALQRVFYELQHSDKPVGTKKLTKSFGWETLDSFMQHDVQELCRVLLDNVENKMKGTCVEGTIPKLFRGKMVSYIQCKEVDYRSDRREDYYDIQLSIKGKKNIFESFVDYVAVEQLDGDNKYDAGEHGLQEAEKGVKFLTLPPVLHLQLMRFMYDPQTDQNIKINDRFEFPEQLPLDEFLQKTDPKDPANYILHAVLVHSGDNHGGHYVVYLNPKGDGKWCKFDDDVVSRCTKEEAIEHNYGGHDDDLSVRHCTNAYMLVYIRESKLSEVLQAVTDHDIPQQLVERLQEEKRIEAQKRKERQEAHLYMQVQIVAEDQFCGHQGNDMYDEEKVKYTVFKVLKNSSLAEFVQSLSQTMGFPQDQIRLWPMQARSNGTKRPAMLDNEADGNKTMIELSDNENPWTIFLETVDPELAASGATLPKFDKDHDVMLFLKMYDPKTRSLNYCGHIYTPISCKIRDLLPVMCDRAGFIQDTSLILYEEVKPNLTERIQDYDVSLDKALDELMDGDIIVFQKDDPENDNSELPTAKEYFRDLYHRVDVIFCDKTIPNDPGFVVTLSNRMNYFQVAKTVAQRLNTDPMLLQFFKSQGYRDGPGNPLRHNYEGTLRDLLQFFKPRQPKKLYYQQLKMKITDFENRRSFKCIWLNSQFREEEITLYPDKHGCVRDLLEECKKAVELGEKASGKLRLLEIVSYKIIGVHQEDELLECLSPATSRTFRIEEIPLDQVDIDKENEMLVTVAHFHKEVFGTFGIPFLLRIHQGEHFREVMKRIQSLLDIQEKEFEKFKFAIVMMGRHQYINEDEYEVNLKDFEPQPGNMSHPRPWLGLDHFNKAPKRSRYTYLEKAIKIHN
UCHL1 inh: human UCHL1 deubiquitinase inhibition | AID 1645859 | inhibition, % at 20 µM | 47,000 tested, 0.2% active | purified UCHL1, Ub-rhodamine cleavage fluorescence
Starred values were filed as active, the others as inactive; . = no result given. The list is not random: actives were taken first. Their share in the collection is about 0.4%. Rule as the data show it: active = inhibition above about 30%; inactive = the rest.

SMILES | USP7 inh | UCHL1 inh
Cc1nnc(-c2ccc3ccn(CC(=O)N4CCN(c5ccccc5)CC4)c3c2)o1 | -15 | 25
Cc1ccc(CNC(=O)CCCn2c(=O)c3sccc3n(CC(=O)Nc3cc(Cl)ccc3C)c2=O)cc1 | 19 | -1
O=C(C1CCN(c2nccnc2Oc2ccccc2)CC1)N1CCCC1 | 1 | 0
Cc1nn(-c2ccccc2)c2c1C1(C(=O)Nc3ccccc31)N1C(=N2)Sc2ccccc21 (stereo not drawn) | 83* | 10
COc1cc(C(=O)N(Cc2cc(=O)[nH]c3ccccc23)C(C)C)cc(OC)c1OC | 9 | 4
O=C(Nc1ccccc1)C1COc2ccccc2C1 (stereo not drawn) | 0 | -3
CC1OC(OCC2OC(Oc3c(-c4ccc(O)c(O)c4)oc4cc(O)cc(O)c4c3=O)C(O)C(O)C2O)C(O)C(O)C1O (stereo not drawn) | -1 | -1
COc1ccc(C(=O)Nc2nnc(S(=O)(=O)N3CCCc4ccccc43)s2)cc1OC | 26 | 4
Nc1c(-c2nc(-c3ccccc3Cl)no2)nnn1-c1ccc(Cl)cc1 | 56* | 12
Cc1c(Cl)cccc1NC(=O)Cn1cc(C(=O)C2CC2)c2ccccc21 | 36* | 3
O=c1[nH]c2c(cc1CNc1ccc(Oc3ccccc3)cc1)c(-c1ccc(F)cc1)nn2-c1ccccc1 | 50* | 40*
COc1ccc(OC)c(C2=NO[C@]3(C(=O)Nc4ccccc43)[C@H]2C(=O)c2ccc(OC)c(OC)c2)c1 | 5 | 85*
CC(C)=CCC/C(C)=C/CC/C(C)=C/COc1c(O)cc(C=O)c(C=O)c1O | 93* | 92*
CC(=O)N1CCN(c2cc(-c3noc([C@@H]4CCCN4CC(C)(C)C)n3)ccn2)CC1 | 3 | 4
O=C(CCC(=O)c1ccc2c(c1)OCCO2)NCc1ccc(Cl)cc1 | -1 | 4
CCCCCCCC1OC(=O)Cc2cc(O)c(O)c(O)c21 (stereo not drawn) | 75* | 63*
c1cc(-c2noc(-c3ccoc3)n2)cc(-c2ccn[nH]2)c1 | -7 | -6
c1ccc(Cn2ncc3c(SCc4nc5ccccc5[nH]4)ncnc32)cc1 | 1 | 1
CNC(=O)Cc1ccc(NC(=O)/C=C/c2cn(-c3ccccc3)nc2-c2ccc(F)cc2)cc1 | 7 | 1
Cc1cc(O)c2c3c(c(O)cc2c1)C(=O)c1c(O)cccc1C3=O | 60* | 67*
N#C/C(=C/c1ccc(OCc2cccc(C(=O)O)c2)cc1)c1ccccc1 | 1 | -2
COCCCN1CCS(=O)(=O)c2c(Cl)c(F)nc(Oc3ccc(C#N)cc3)c21 | . | 24
COc1ccc(-c2nn(-c3ccccc3)c3[nH]c(=O)c(CNCc4cccs4)cc23)cc1OC | 4 | -3
Cc1nnc(-c2ccc3ccn(CC(=O)N4CCCc5ccccc54)c3c2)o1 | -27 | 51*
O=C(Nc1ccc(-n2cccc2)cc1)c1cccc([N+](=O)[O-])c1 | 0 | -4
SMILES | USP7 inh | UCHL1 inh
COc1c2c(cc3cc(O)c4c(=O)cc(C)oc4c13)CCC2=O | -38 | 7
NC(=O)c1sc2ncccc2c1C1CCN(c2ncccn2)CC1 | 0 | -1
Cc1cc(-c2cnc(N3CCCCC3)nc2C2CCN(C(=O)C(C)C)CC2)on1 | -5 | 5
COC(=O)CC1CC2=C(C(=O)c3c(O)cccc3C2=O)C(C)O1 (stereo not drawn) | -132 | 5
C(=C\c1nc(-c2cccc(-c3ccn[nH]3)c2)no1)/c1ccco1 | 31* | 12
CCOC(=O)c1ccc(Oc2nc(C)nc3sc(C)c(C)c23)cc1 | 2 | -2
CCc1ccc(NC(=O)Cn2c(=O)n(Cc3ccccc3)c(=O)c3nn(CC)cc32)cc1 | 32* | 5
CCOC(=O)c1ccc(Oc2sccc2[N+](=O)[O-])cc1 | 85* | 0
CC/C=C\C/C=C\C/C=C\CCCCCCCC(=O)O | 41* | 35*
CC(C)=CCC[C@](C)(O)[C@H]1CC[C@]2(C)[C@@H]1CC[C@@H]1[C@@]3(C)CC[C@H](O)C(C)(C)[C@@H]3CC[C@]12C | 10 | 6
N#C/C(=C\c1ccc(OCc2cccc(C(=O)O)c2)cc1)c1ccc(F)cc1 | 31* | 5
Cc1ccc(OCC(=O)N2CC[C@@H]3CN(CCC(C)C)S(=O)(=O)[C@@H]3CC2)cc1 | -3 | 0
Cc1ccccc1C(=O)Nc1ccc2c(c1)C(=O)N(C)c1ccccc1O2 | 4 | 1
CC(C)=CCC/C(C)=C/CC/C(C)=C/Cc1c(C)cc(O)cc1O | 8 | 8
O=C(O)C1CCN(C(=O)CCn2ccc3ccc(Br)cc32)CC1 | 3 | 0
COc1ccc(C(=O)NC(Cc2ccccc2)c2nc3ccccc3[nH]2)c(OC)c1 (stereo not drawn) | -5 | 19
Cc1ccc2nc(CNc3ccc(F)cc3C)cc(=O)n2c1 | -19 | 32*
